Laboratory results reported in PubChem BioAssay (NCI).
Compounds without any hit were thinned out: in the full panel of roughly 79,000, 15% have a hit. Activity calls are given as the source filed them. Cut-off read from the data, not from the text of the source: active = growth inhibition above about 70%; inactive = the rest.

Assay: NCI Yeast Anticancer Drug Screen. Data for the sgs1 mgt1 strain (AID 161);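 note: 0% = growth of cultures given vehicle only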
Settings: S. cerevisiae sgs1 mgt1 strain, at 50.0 µM, active compounds read high
In short: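 Genetically altered yeast, compound exposure, growth inhibition relative to vehicle.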

Structure (SMILES) | growth inhibition
O=C(Nc1ccc(S(=O)(=O)F)cc1)/C(=C\c1ccc([N+](=O)[O-])cc1)c1cccc(Cl)c1 | -18.2% (inactive)
O=C(Nc1c(O)[nH]c(=S)[nH]c1=O)c1ccco1 | -10.8% (inactive)
Cc1cc(S(=O)(=O)F)ccc1NC(=O)NCc1ccc([N+](=O)[O-])cc1 | 24.1% (inactive)
N#CC[CH2][Sn]([I])([c]1ccccc1)[c]1ccccc1 | 98% (active)
CCOP(=O)(O)OCC.[Y] | 6.5% (inactive)
C1CCN2CC3CONC3C2C1 (stereo not given) | 2.05% (inactive)
CCOP(=O)(OCC)/C(C#N)=C/C=C/c1ccco1 | -30.7% (inactive)
CCOP(=S)(OCC)S/C(C(=O)NC)=C(/C)O | 35.4% (inactive)
O=C1NN2CCCN=C2c2cnccc21 | 11.4% (inactive)
COc1cc(O)c2c(O)c3c(=O)cc(C)oc3cc2c1 | 20.6% (inactive)
COC1C(O)CC(OC2CC(Oc3cc4cc5c(c(O)c4c(O)c3C)C(=O)[C@@H](OC3CC(OC4CC(OC6CC(C)(O)C(OC(C)=O)C(C)O6)C(O)C(C)O4)C(O)C(C)O3)[C@H]([C@H](OC)C(=O)[C@@H](O)[C@@H](C)O)C5)OC(C)C2OC(C)=O)OC1C (stereo not given in full) | 8.15% (inactive)
Cc1cccc2c1[se]c1ccccc12 | -12% (inactive)
O=N[O-].[Co].[NH-]CC[NH-].[NH-]CC[NH-].[NH2-] | -6.25% (inactive)
CN1C(=O)c2ccccc2NC(=O)C12O[C@@H]2c1ccccc1 (stereo not given in full) | -4.95% (inactive)
CCC(C)(C)C(=O)Nc1cccc(OC(=O)NC)c1 | 9.85% (inactive)
